Assay results: PubChem BioAssay (Tox21)
Inconclusive results are not listed. Calls of active or inactive are those of the source. Unless noted, calls follow the shape of the dose curve; as a rule, active = well fitted curve in the direction sought with a large enough effect in the repeat runs; inconclusive = weak or mixed curves; inactive = no such curve, though single readings can be large; an effect the other way counts as inactive or inconclusive.

What was measured:
[1] = qHTS assay to identify small molecule agonists of the estrogen receptor beta (ER-beta) signaling pathway - cell viability counter screen (AID 1259380); also: nearly all actives have a fitted effect of over 30% in size; also: potency is read from the fitted curve at half-maximal effect
Summary of the method: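 Same-well viability counter screen. Cells: ER-beta-UAS-bla HEK293T, plated 6 hr before compound, in 2% charcoal-stripped FBS. Compound exposure 16 hr, 37C; viability by CellTiter-Glo luminescence after 30 min at room temperature.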

[2] = target: Androgen receptor (Homo sapiens) (UniProt P10275); experiment: qHTS assay to identify small molecule agonists of the androgen receptor (AR) signaling pathway in the presence of an antagonist (AID 1259381; calls by dose curve; also: nearly all actives have a fitted effect of over 15% in size)
Summary of the method: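 Cells are MDA-kb2 (human breast carcinoma, MMTV-luc, AR/GR responsive). Nilutamide is present at 3.0uM final throughout; compounds are added at 15 concentrations and incubated 16hr at 37C before ONE-Glo luminescence detection.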

[3] = qHTS assay to identify small molecule antagonists of the estrogen receptor beta (ER-beta) signaling pathway - cell viability counter screen (AID 1259382); also: nearly all actives have a fitted effect of over 55% in size; also: potency is read from the fitted curve at half-maximal effect
Summary of the method: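 Following a 6 hr plating period, HEK293T cells carrying a UAS-driven beta-lactamase reporter under ER-beta control received compounds and 1nM E2 (final). After 16 hr at 37C and 2 hr substrate loading, CellTiter-Glo luminescence indicated viability.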

[4] = target: Estrogen receptor (Homo sapiens) (UniProt P03372); experiment: qHTS assay to identify small molecule agonists of the estrogen receptor alpha (ER-alpha) signaling pathway in the presence of an antagonist (AID 1259383; calls by dose curve; also: top concentration of the series differs between compounds; nearly all actives have a fitted effect of over 15% in size)
Summary of the method: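 Cells are hormone-deprived for 5 days (charcoal-stripped FBS, no phenol red), plated for 24hr, spiked with 10.0nM ICI-182,780, then dosed at 15 concentrations. After 22hr at 37C, ONE-Glo luminescence reports ERE-luciferase activity.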

[5] = target: Thyrotropin receptor (Homo sapiens) (UniProt P16473); experiment: qHTS assay to identify small molecule antagonists of the thyroid stimulating hormone receptor (TSHR) signaling pathway (AID 1259385; calls by dose curve; also: nearly all actives have a fitted effect of over 20% in size; also: potency is read from the fitted curve at half-maximal effect)
Summary of the method: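 TSHR-HEK293 cells (800/well) plated 18 h, then compounds with Ro20-1724 and TSH at 1.5 ng/mL final, 30 min at room temperature. cAMP quantified by HTRF (cAMP-d2/anti-cAMP-cryptate, 1 h); 15 concentrations in triplicate.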

[6] = qHTS assay to identify small molecule agonists of the estrogen receptor alpha (ER-alpha) signaling pathway in the presence of an antagonist - cell viability counter screen (AID 1259386);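 also: cells exposed to compounds for 22 h at 37 °C before the viability read; nearly all actives have a fitted effect of over 30% in size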; also: potency is read from the fitted curve at half-maximal effect
Summary of the method: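 Cells are starved of estrogens for 5 days in charcoal-stripped serum, seeded for 24hr and co-treated with ICI-182,780 (10.0nM final) and test compounds. After 22hr at 37C, viability is read as CellTiter-Fluor fluorescence.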

[7] = qHTS assay to identify small molecule agonists of the TGF-beta/Smad signaling pathway (AID 1346859; active = well fitted activation curve with a large enough effect in the signal ratio in the repeat runs, not every such curve was filed as active; the % refers to the signal ratio; also: series mostly up to about 77 µM)
Summary of the method: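 Dual-wavelength fluorescence (460/530 nm emission) quantified beta-lactamase expression under the Smad binding element in HEK 293T cells following 5 hr compound treatment at 37 C.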

[8] = target: Thyrotropin-releasing hormone receptor (Homo sapiens) (UniProt P34981); experiment: qHTS assay to identify small molecule antagonists of the thyrotropin-releasing hormone receptor (TRHR) signaling pathway (AID 1346877; active = well fitted inhibition curve with a large enough effect in the repeat runs, not every such curve was filed as active; also: potency is read from the fitted curve at half-maximal effect)
Summary of the method: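 Cells (TRHR-HEK293) are plated and kept 18 h at 37 °C/5% CO2. A calcium-sensitive dye is added for 2 h, compound follows for 5 min at room temperature, and TRH is then given at 1 nM final.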

[9] = Human pregnane X receptor (PXR) small molecule agonists, qHTS cell viability counter screen (AID 1346977); also: nearly all actives have a fitted effect of over 50% in size; also: potency is read from the fitted curve at half-maximal effect
Summary of the method: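 HepG2 cells stably carrying the PXR-Luc reporter are cultured with 5% charcoal-stripped FBS and treated with compounds for 24hr. CellTiter-Fluor is added at 23hr and fluorescence is read after 1hr.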

[10] = Caspase-3/7 induction in HepG2 cells by small molecules, qHTS assay (AID 1346978); also: nearly all actives have a fitted effect of over 15% in size; also: potency is read from the fitted curve at half-maximal effect
Summary of the method: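 Wild-type HepG2 cells, 2,000/well, settled 5 hr at 37 C and 5% CO2, then compound-treated for 17 hr; caspase-3/7 activity read by luminescent Caspase-Glo 3/7 after 30 min at room temperature.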

[11] = Caspase-3/7 induction in CHO-K1 cells by small molecules, qHTS cell viability counter screen (AID 1346979); also: nearly all actives have a fitted effect of over 35% in size; also: potency is read from the fitted curve at half-maximal effect
Summary of the method: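 Seeding: 1,500 CHO-K1 cells/well. Rest: 5hr, 37C. Treatment: compounds in DMSO, 16hr. Read: CellTiter-Fluor, 1hr, fluorescence.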

[12] = qHTS assay to identify small molecule agonists or antagonists of the thyroid stimulating hormone receptor (TSHR) signaling pathway - wild type cell line counter screen (AID 1259384; calls by dose curve)
Summary of the method: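 Wild-type Hek293 cells, 800/well, 18 h at 37C, then compound with Ro20-1724 for 30 min RT. cAMP by HTRF (cAMP-d2/anti-cAMP cryptate), 1 h RT, fluorescence read. 15 concentrations, triplicates.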

[13] = qHTS assay to identify small molecule antagonists of the progesterone receptor (PR) signaling pathway - cell viability counter screen (AID 1346798); also: nearly all actives have a fitted effect of over 50% in size; also: potency is read from the fitted curve at half-maximal effect
Summary of the method: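 Viability was determined by ATP-based luminescence (CellTiter-Glo) in PR-UAS-bla HEK293T cells cultured in 2% charcoal-stripped serum and incubated 16 hr with compounds under R5020 stimulation.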

[14] = qHTS assay to identify small molecule agonists of the progesterone receptor (PR) signaling pathway - cell viability counter screen (AID 1346799; calls by dose curve; also: nearly all actives have a fitted effect of over 45% in size; also: potency is read from the fitted curve at half-maximal effect)
Summary of the method: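 Viability was scored by ATP luminescence (CellTiter-Glo, 30 min, room temperature) in the same wells used for the reporter readout, after 16 hr compound exposure of PR-UAS-bla HEK293T cells.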

[15] = target: Thyrotropin-releasing hormone receptor (Homo sapiens) (UniProt P34981); experiment: qHTS assay to identify small molecule agonists of the thyrotropin-releasing hormone receptor (TRHR) signaling pathway (AID 1346891; calls by dose curve;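 also: HEK293 cells expressing TRHR with calcium dye readout; series mostly up to about 58 µM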)
Summary of the method: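 Kinetic fluorescence (3 min, 1 s intervals) reported intracellular calcium after compound transfer onto TRHR-Hek293 cells pre-loaded with dye for 2 h at 37 °C.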

[16] = qHTS assay to identify small molecule antagonists of the TGF-beta/Smad signaling pathway - cell viability counter screen (AID 1346824); also: nearly all actives have a fitted effect of over 50% in size; also: potency is read from the fitted curve at half-maximal effect
Summary of the method: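 SBE-bla HEK 293T cells, incubated overnight, then compound plus 0.25 ng/mL TGF-beta1 (stock added) for 5 hr at 37 C. Viability was read in the same wells by CellTiter-Glo luminescence after 30 min at room temperature.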

[17] = qHTS assay to identify small molecule agonists of the TGF-beta/Smad signaling pathway - cell viability counter screen (AID 1346829); also: nearly all actives have a fitted effect of over 45% in size; also: potency is read from the fitted curve at half-maximal effect
Summary of the method: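 Same-well cytotoxicity: CellTiter-Glo added after the 2 hr room-temperature beta-lactamase substrate step, luminescence measured 30 min later; cells had 5 hr of compound at 37 C.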

[18] = target: Progesterone receptor (Homo sapiens) (UniProt P06401); experiment: qHTS assay to identify small molecule agonists of the progesterone receptor (PR) signaling pathway (AID 1346784; calls by dose curve; also: nearly all actives have a fitted effect of over 30% in size)
Summary of the method: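 The screen uses PR-UAS-bla HEK 293T cells in charcoal-stripped serum (2%). Compounds are applied for 16 hr at 37C after a 6 hr pre-incubation, and reporter activity is detected with a FRET beta-lactamase substrate after 2 hr at room temperature.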

[19] = target: Progesterone receptor (Homo sapiens) (UniProt P06401); experiment: qHTS assay to identify small molecule antagonists of the progesterone receptor (PR) signaling pathway (AID 1346795; active = well fitted inhibition curve with a large enough effect in the signal ratio in the repeat runs, not every such curve was filed as active; the % refers to the signal ratio; also: potency is read from the fitted curve at half-maximal effect)
Summary of the method: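 After 6 hr plating at 37C in 2% stripped-serum medium, PR-UAS-bla HEK293T cells got compounds, then 1 nM R5020. Sixteen hours later, LiveBLAzer substrate was applied for 2 hr at room temperature and fluorescence was recorded.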

[20] = qHTS assay to identify small molecule agonists of the androgen receptor (AR) signaling pathway in the presence of an antagonist - cell viability counter screen (AID 1259379); also: potency is read from the fitted curve at half-maximal effect; nearly all actives have a fitted effect of over 25% in size
Summary of the method: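 Fluorescence from CellTiter-Fluor, added after 15 hr and read 1 hr later, gave cell viability. Cells were MDA-kb2 exposed to compounds (15 concentrations) in the presence of 3.0uM nilutamide at 37C, 0% CO2.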

Measured: Potency

Sequence of Androgen receptor (Homo sapiens) (P10275 whole entry, looked up): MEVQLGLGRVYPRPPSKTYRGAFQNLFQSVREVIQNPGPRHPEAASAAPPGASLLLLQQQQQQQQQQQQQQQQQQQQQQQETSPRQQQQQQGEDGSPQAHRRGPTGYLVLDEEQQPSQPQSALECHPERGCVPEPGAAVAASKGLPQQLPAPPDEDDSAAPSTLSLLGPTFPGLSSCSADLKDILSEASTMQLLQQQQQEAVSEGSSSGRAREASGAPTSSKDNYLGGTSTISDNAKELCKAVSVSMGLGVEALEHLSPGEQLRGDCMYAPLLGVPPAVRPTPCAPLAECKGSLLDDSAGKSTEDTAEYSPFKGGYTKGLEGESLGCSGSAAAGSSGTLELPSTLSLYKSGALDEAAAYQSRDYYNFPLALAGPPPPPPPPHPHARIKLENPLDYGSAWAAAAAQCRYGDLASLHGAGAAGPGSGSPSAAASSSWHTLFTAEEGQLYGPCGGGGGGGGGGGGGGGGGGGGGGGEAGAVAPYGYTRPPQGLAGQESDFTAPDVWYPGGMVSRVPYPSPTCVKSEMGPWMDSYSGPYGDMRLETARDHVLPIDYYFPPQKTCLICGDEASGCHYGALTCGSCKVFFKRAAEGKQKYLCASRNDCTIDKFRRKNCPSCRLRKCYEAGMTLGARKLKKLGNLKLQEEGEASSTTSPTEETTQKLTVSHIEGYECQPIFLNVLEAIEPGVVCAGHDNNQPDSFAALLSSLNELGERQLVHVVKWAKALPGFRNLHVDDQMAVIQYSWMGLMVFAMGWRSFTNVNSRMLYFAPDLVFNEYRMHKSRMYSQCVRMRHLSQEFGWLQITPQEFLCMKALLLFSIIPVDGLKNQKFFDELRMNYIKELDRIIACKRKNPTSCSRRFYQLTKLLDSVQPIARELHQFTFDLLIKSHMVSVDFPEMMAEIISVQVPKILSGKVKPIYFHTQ
Sequence of Progesterone receptor (Homo sapiens) (P06401 whole entry, looked up): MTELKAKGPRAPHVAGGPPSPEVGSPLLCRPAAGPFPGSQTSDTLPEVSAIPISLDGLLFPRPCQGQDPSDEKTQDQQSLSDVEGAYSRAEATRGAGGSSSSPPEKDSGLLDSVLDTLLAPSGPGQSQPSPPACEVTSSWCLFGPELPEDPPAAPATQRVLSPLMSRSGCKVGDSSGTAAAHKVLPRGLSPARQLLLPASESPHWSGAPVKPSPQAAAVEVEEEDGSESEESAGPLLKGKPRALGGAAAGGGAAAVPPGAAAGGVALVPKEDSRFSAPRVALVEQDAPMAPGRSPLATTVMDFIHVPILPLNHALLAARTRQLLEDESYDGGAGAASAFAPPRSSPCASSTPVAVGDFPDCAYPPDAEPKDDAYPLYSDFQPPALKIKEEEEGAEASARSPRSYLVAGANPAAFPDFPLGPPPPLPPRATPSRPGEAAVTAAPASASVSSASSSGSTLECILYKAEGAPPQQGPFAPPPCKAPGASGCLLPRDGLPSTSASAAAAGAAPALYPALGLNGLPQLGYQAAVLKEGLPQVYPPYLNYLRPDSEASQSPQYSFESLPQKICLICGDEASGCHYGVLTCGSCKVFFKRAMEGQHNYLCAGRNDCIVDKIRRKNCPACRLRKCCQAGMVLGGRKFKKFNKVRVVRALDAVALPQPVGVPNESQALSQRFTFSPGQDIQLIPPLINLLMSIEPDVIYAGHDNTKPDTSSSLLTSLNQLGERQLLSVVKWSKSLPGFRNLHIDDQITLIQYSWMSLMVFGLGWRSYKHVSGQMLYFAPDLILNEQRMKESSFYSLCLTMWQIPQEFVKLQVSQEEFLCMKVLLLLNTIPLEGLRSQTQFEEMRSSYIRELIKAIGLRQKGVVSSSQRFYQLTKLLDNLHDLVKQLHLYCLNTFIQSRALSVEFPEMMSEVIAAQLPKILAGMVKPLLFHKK
Sequence of Estrogen receptor (Homo sapiens) (P03372 whole entry, looked up): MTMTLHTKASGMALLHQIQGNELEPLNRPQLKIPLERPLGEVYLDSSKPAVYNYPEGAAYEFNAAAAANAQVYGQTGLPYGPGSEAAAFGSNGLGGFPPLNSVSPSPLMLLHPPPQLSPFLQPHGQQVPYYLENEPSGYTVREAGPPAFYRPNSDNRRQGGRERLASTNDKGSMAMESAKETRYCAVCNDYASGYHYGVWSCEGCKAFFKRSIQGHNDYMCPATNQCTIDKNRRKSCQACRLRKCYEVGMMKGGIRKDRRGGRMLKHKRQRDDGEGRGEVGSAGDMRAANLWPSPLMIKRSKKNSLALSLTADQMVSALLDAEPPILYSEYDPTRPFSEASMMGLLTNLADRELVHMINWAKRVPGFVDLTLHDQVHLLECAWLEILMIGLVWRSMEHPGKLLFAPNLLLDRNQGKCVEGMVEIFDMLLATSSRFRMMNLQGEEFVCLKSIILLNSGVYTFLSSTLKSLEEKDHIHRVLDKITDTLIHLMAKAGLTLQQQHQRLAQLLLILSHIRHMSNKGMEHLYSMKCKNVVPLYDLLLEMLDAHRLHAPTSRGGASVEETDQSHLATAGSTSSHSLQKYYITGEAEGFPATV
Sequence of Thyrotropin-releasing hormone receptor (Homo sapiens) (P34981 whole entry, looked up): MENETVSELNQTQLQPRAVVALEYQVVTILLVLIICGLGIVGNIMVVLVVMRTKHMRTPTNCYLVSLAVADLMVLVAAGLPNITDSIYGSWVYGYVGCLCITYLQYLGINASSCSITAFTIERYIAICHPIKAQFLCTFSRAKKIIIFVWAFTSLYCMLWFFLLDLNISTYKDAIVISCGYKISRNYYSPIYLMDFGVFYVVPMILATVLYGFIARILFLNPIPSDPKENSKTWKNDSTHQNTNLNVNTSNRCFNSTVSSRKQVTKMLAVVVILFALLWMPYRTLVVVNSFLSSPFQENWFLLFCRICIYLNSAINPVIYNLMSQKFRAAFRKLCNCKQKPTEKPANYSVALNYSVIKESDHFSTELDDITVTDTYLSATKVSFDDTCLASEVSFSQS
Sequence of Thyrotropin receptor (Homo sapiens) (P16473 whole entry, looked up): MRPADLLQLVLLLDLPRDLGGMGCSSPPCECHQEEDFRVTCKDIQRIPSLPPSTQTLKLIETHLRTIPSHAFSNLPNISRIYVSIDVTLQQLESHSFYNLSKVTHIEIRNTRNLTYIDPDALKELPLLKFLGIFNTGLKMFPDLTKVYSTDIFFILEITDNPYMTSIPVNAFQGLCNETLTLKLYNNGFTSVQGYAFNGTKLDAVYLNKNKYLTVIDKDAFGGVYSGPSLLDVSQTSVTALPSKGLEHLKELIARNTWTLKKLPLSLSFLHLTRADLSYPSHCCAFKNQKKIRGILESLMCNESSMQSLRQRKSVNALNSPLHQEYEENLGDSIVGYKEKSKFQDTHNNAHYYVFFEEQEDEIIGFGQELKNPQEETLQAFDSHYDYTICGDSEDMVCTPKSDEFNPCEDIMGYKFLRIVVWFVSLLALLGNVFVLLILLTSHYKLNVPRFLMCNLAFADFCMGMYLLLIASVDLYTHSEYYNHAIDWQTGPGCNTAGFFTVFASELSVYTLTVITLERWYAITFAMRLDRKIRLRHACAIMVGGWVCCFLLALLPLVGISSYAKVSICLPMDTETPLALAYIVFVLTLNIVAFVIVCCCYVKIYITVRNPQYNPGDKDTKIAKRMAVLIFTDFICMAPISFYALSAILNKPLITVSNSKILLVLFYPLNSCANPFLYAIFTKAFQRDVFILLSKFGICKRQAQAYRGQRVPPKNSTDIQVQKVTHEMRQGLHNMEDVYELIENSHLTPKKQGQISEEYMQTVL

Cc1ccc(S(=O)(=O)C(I)I)cc1
inactive: [2] | [4] | [7] | [10]
active: [1] 21.7 µM | [3] 30.6 µM | [5] 68.6 µM | [6] 68.6 µM | [8] 10.7 µM | [9] 27.3 µM | [11] 15.4 µM

CN(C)CCOc1ccc(/C(=C(/CCCl)c2ccccc2)c2ccccc2)cc1
active: [1] 40.5 µM | [5] 40.5 µM | [13] 51 µM | [14] 57.2 µM | [9] 22.8 µM | [10] 57.2 µM | [11] 51 µM
inactive: [2] | [12] | [7] | [8] | [15]

C=C1C(CCl)(CCl)C2(Cl)C(Cl)C(Cl)C1(Cl)C2(Cl)Cl (centres undefined)
active: [1] 48 µM | [13] 67.8 µM | [17] 54.3 µM | [11] 53.8 µM
inactive: [2] | [5] | [16] | [7] | [8] | [15]

O=C(c1ccccc1)c1ccc(Cl)cc1
active: [11] 61.1 µM
inactive: [1] | [2] | [3] | [4] | [5] | [6] | [18] | [13] | [14] | [17] | [8] | [15] | [9] | [10]

CC/C=C\C/C=C\C/C=C\CCCCCCCC(=O)OC
active: [1] 48.6 µM | [11] 61.1 µM
inactive: [2] | [4] | [12] | [5] | [6] | [18] | [19] | [13] | [16] | [7] | [8]

CC(C)(C)c1cc(CCC(=O)OCCSCCOC(=O)CCc2cc(C(C)(C)C)c(O)c(C(C)(C)C)c2)cc(C(C)(C)C)c1O
inactive: [1] | [2] | [4] | [12] | [5] | [6] | [18] | [13] | [14] | [16] | [17] | [8] | [9] | [10] | [11]

O=C(CCCCCCCCc1cccnc1)N1CCC(C=C(c2ccccc2)c2ccccc2)CC1
active: [1] 21.7 µM | [3] 24.3 µM | [19] 21.7 µM | [13] 30.6 µM | [14] 30.6 µM | [16] 54.9 µM | [17] 54.9 µM
inactive: [2] | [12] | [5] | [8] | [15] | [10]

CCn1c2ccccc2c2ccccc21
inactive: [1] | [2] | [4] | [5] | [6] | [18] | [19] | [13] | [14] | [16] | [17] | [8] | [15] | [9] | [10] | [11]

CC1(C)[C@H]2CC[C@]1(C)C(=O)C2
inactive: [1] | [3] | [4] | [12] | [5] | [6] | [18] | [13] | [16] | [17] | [8] | [15] | [9] | [10]
active: [11] 61.1 µM

CC1(C)[C@H](C(=O)OCc2cccc(Oc3ccccc3)c2)[C@@H]1C=C(Cl)Cl
inactive: [1] | [2] | [3] | [4] | [12] | [5] | [6] | [18] | [19] | [13] | [14] | [16] | [17] | [7] | [8] | [15] | [9] | [10] | [11]

CC/C(=C(/c1ccc(O)cc1)c1ccc(OCCN(C)C)cc1)c1ccccc1
active: [1] 32 µM | [3] 28.5 µM | [13] 32 µM | [14] 18 µM | [9] 18 µM | [10] 40.3 µM | [11] 32 µM
inactive: [2] | [12] | [5] | [8] | [15]

Clc1cccc(Cl)n1
inactive: [1] | [2] | [3] | [4] | [6] | [18] | [13] | [14] | [16] | [17] | [7] | [9] | [10]

Nc1ccc(N)c([N+](=O)[O-])c1
inactive: [13] | [10]
active: [20] 54.5 µM | [6] 30.6 µM | [11] 40.9 µM

[Cl][Dy]([Cl])[Cl]
inactive: [1] | [3] | [4] | [12] | [5] | [18] | [14] | [17] | [7] | [8] | [15] | [9] | [10] | [11]

C[C@H]1O[C@@H](O[C@H]2CC[C@@]3(C)[C@H](CC[C@@H]4[C@@H]3C[C@@H](O)[C@]3(C)[C@@H](C5=CC(=O)OC5)CC[C@]43O)C2)C[C@H](O)[C@@H]1O[C@H]1C[C@H](O)[C@H](O[C@H]2C[C@H](O)[C@H](O[C@@H]3O[C@H](CO)[C@@H](O)[C@H](O)[C@H]3O)[C@@H](C)O2)[C@@H](C)O1
active: [1] 0.168 µM | [3] 0.188 µM | [13] 0.298 µM | [14] 0.266 µM
inactive: [2] | [4] | [6] | [18] | [8] | [10] | [11]
